Assay outcomes from PubChem BioAssay.
BRCA1 expr act – BRCA1 expression activation; 380,000 tested, 1.1% active; Potency, µM (highest dose often 46.1 µM), actives largely listed as activators; MCF7-BRCA1-FFLuc reporter, luminescence, 48 h; response scale: scaled: vehicle 0%, 10 µM genistein 100%; note: nearly all actives have a fitted effect of over 80% in size
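48 h compound treatment of MCF7-BRCA1-FFLuc cells (phenol-red free MEM, 37 °C), then 15 min with luciferase substrate and luminescence imaging.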
IL2 activator – activates IL-2 in a cell-based reporter assay; IL-2 activation reporter assay, cell-based qHTS; stimulated with anti-CD3/CD4/CD28 beads; in transgenic mouse T cells; activation, % (series mostly up to about 46 µM); 360,000 tested, 0.065% active; AID 652025; in the data active = activation above about 50%; inconclusive = mostly about 30% to 49%
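Readout: EGFP and DsRed signals by fluorescent plate cytometry. Unstimulated transgenic mouse T cells received compound 60 min before antibody-bead stimulation, then incubated 18 h at 37 degrees C.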
Giardia killer – Giardia lamblia killing. 340,000 tested, 0.15% active. AID 540267. Giardia lamblia trophozoite viability. activity change, % at 7.66 µM, hits read low; in the data active = activity change below about -80%; inconclusive = between about -30% and that limit;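 note: parasites exposed to compound for two days anaerobically before the ATP read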
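Anaerobic 48 hrs incubation at 37 deg C of 100 trophozoites/well with test compounds; ATPLite 1-Step luminescence, 15-30 min RT, reports cellular ATP as viability.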
RXFP1 ag – RXFP1 (human) receptor agonism. HEK293T-RXFP1 cAMP TR-FRET, 30 min; response scale: percent of porcine relaxin response, buffer zero. Potency, µM (top dose mostly 57.5 µM), hits mostly activators. 370,000 tested, 0.3% active; note: nearly all actives have a fitted effect of over 60% in size
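cAMP rise read by TR-FRET after 30 min, 37C compound exposure (up to 58 uM) in RXFP1-transfected HEK293 cells with Ro 20174 present. EC50 from Hill-equation fits, with 29 nM porcine relaxin as 100% and buffer as basal.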
RXFP1 antag – RXFP1 (human) relaxin receptor antagonism. Q9HBX9. HEK293-RXFP1, relaxin-stimulated cAMP HTRF, 30 min; stronger effect = lower value. activity change, negative = inhibition, % at 57.5 µM. 350,000 tested, 0.59% active;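 active = activity change of -60% or lower, but not beyond a set lower limit; inconclusive = change between -60% and -40%, or beyond the set limit; inactive = change above -40%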
NPSR antag – blocks cAMP signaling of the human neuropeptide S receptor. AID 1461. CHO-NPSR cells, cAMP TR-FRET, antagonist mode. 220,000 tested, 1% active. Potency, µM (highest dose often 38.3 µM), most hits filed as inhibitors; note: nearly all actives have a fitted effect of over 50% in size
Target sequence (Q6W5P4 whole entry, looked up): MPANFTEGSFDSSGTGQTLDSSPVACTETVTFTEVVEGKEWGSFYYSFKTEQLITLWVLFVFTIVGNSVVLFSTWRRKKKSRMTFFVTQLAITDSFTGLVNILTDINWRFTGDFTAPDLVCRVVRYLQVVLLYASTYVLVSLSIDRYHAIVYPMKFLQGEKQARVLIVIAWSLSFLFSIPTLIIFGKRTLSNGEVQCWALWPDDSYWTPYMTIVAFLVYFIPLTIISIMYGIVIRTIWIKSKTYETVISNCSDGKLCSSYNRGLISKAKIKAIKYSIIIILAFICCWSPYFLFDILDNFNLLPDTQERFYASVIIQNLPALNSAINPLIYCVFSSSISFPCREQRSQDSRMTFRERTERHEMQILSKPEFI
Numbers stand for hits; 0 = inactive; ? = inconclusive; - = no result given; [ ] = dose if it differs, or a comment. Rows were chosen to be rich in hits. Some 1.9% of all compounds tested hit in one or more screens of this group. Unless noted, calls come from the whole dose curve; as a rule, active = well fitted curve in the direction sought with a large enough effect; inconclusive = small, poorly fitted or top-dose-only effect, or another doubt; inactive = no such curve, though single readings can be large; an effect the other way counts as inactive or inconclusive.

SMILES	BRCA1 expr act	IL2 activator	Giardia killer	RXFP1 ag	RXFP1 antag	NPSR antag
Oc1ccccc1-c1nnc(COc2ccc(Cl)cc2Cl)o1	12.6µM	0	0	0	0	?
Nc1nc(COC(=O)c2ccco2)nc(Nc2ccccc2)n1	0	0	-	-	0	-
Cc1ccc(-n2ncc3c(NCCc4ccccc4)ncnc32)cc1C	-	-	-	0	?	-
CCCCCN(CCCCC)c1ccc(/C=C/c2ccnc3ccccc23)cc1	0	-	-	-	-	-
Cc1ccc2cc(CCNC(=O)c3ccco3)c(=O)[nH]c2c1	13µM	0	0	0	0	0
COc1ccc(-c2nnc(SCC(=O)N3CCOCC3)o2)cc1	?	0	0	0	0	0
c1ccc(CCNc2ncnc3c2cnn3-c2ccccc2)cc1	4.5µM	0	0	0	0	?
O=C(NC1CC1)c1cc2cc3ccccc3nc2s1	5.01µM	0	0	0	0	-
O=[N+]([O-])c1cc(C=NN2CCCCCC2)ccc1Cl	2.8µM	0	0	-	0	-
Cc1ccc(Nc2nnc(-c3ccc4c(c3)OCO4)o2)c(C)c1	10µM	0	0	0	0	0
O=C(N/N=C1\CCc2ccccc21)c1ccc(O)cc1	2µM	0	0	0	0	0
O=C(CN1CCCc2ccccc21)N/N=C/c1ccccc1	0	0	0	0	0	0
Cc1nc(N2CCc3ccccc3C2)[nH]c(=O)c1Cc1ccccc1	0	0	0	0	0	0
CCc1ccc(S(=O)(=O)NCCc2csc3nc(-c4ccccc4)nn23)s1	-	-	-	0	0	-
COc1ccc(Br)cc1C1NC(c2ccc3c(c2)OCO3)=CC(c2cc(Cl)ccc2O)N1 (configuration not stated)	0	-	0	-	-	-
Cc1ccc(Cn2ccc(-c3cnc(-c4ccccc4)s3)n2)cc1	0	0	0	0	0	0
CC(C)(C)c1csc(NC(=O)c2cccnc2)n1	0	0	0	0	0	-
COc1ccccc1NC(=O)C(=O)N/N=C/c1ccc([N+](=O)[O-])s1	0	0	-89.5	0	0	0
Cc1[nH]c2ccccc2c1/C=N/Nc1ccccc1[N+](=O)[O-]	0	0	0	0	0	10µM
COc1ccc(C2=CC(c3ccccc3Cl)n3nc(-c4ccc(C)cc4)nc3N2)cc1 (configuration not stated)	-	-	-	0	0	-
CCCCCC(O)(c1ccccc1)C(CN1CCOCC1)c1ccccc1 (configuration not stated)	0	0	0	0	-64	-
O=C(Oc1c(CN2CCOCC2)cc(Cl)c2cccnc12)c1ccccc1Cl	0	0	0	0	0	7.94µM
O=c1[nH]c2c(-c3nc(-c4ccc(F)cc4)cs3)c(O)cn2c2ccc(Br)cc12	0	-	-	-	-	-
C/C(Cc1ccccc1)=N\NC(=O)c1ccccn1	2.24µM	0	0	0	0	-
COc1c(C)c2c(c(O)c1C/C=C(\C)CCC(=O)OCCN1CCOCC1)C(=O)OC2	-	-	-	-	0	-
SMILES	BRCA1 expr act	IL2 activator	Giardia killer	RXFP1 ag	RXFP1 antag	NPSR antag
O=C(O)c1cc(N/N=C/c2c[nH]c3ccccc23)ccc1Cl	3.2µM	0	0	0	0	-
CCCN1CNc2c(c(=O)[nH]c(=S)n2CCc2cc(OC)ccc2OC)C1	0	-	0	-	-	-
O=S(=O)(c1ccc2c(c1)C(=NO)c1cc(S(=O)(=O)N3CCCCC3)ccc1-2)N1CCCCC1	0	0	0	0	0	2µM
O=C(Nc1nnc(C2CC2)s1)C1Cc2ccccc2CN1C(=O)c1ccco1 (configuration not stated)	0	0	0	0	0	0
C/C(=C1\CCOC(=O)S1)N(C=O)Cc1cnc(C)nc1N	-	-	-	-	0	-
O=C(Nc1ccc(Cl)cc1Cl)C1=Cc2ccccc2OC1	10µM	0	0	0	0	0
O=C(O)/C=C/c1ccc2ccccc2c1	0	-	-	-	-	-
COc1ccc(-c2nn3c(-c4cc(-c5ccccc5)n[nH]4)nnc3s2)cc1	0	-	0	-	-	-
CN(Cc1ccccc1)C(=O)c1ccc([N+](=O)[O-])o1	0	0	-87	0	0	0
CC1CCc2cc(F)cc3c2N1C(=O)C(C(=O)Nc1cnccn1)C3=O (configuration not stated)	0	-	?	-	-	-
O=c1c(Br)c(N2CCCC2)cnn1-c1ccccc1	?	0	0	0	0	0
CC1(C)CC(=O)C(C(C2=C(O)CC(C)(C)CC2=O)c2ccc(Br)s2)C(=O)C1 (configuration not stated)	0	0	0	0	-99	0
O=[N+]([O-])c1cc(/C=N/N2CCCCC2)ccc1Cl	11µM	0	0	0	0	0
COc1ccc(CC(=O)NNC(=O)c2ccccn2)cc1	0	0	0	0	-61.5	-
CCOC(=O)c1ccc(NC(=O)Cn2ncc(Cl)c(Cl)c2=O)cc1	0	0	0	0	0	10µM
CC1(C)CC(=O)C=C(c2ccc(-c3ccccc3)cc2)C1=O	12.6µM	0	-	-	0	-
COc1ccc(Cl)cc1NC(=O)c1c(NCc2ccc(C)o2)sc2c1CCCC2	-	-	-	0	-61.3	-
Cc1ccc(/C=C(\C#N)C(=O)Nc2ccc(Br)cc2)o1	-	-	-	?	0	-
CCCCc1ccc(Nc2ncnc3nc[nH]c23)cc1	4.5µM	0	0	0	-	0
CC(=O)Nc1ccccc1OCc1nnc(-c2ccccc2Cl)o1	0	0	0	0	0	-
CC(C)CCNC(=O)c1ccc2c(c1)ncn2C1CCCC1	7.1µM	0	0	0	0	0
CCc1nc2c(OCc3cccc(Cl)c3)cccn2c1N(C)C(=O)C(C)C	0	0	-	-	-	-
COc1ccc(OC)c(NC2=C(c3ccccc3)C(=O)c3ccccc32)c1	-	-	-	0	0	-
CC1=CC(=O)C(C(C)C)=C/C1=N/OS(=O)(=O)c1ccccc1	0	0	0	0	?	4µM
CCOC(=O)c1cc(-c2ccc(F)cc2)n(CCC(=O)Nc2ccccc2OC)c1C	-	-	-	0	?	-
SMILES	BRCA1 expr act	IL2 activator	Giardia killer	RXFP1 ag	RXFP1 antag	NPSR antag
CCOc1cccc(C2C=C(c3ccc4c(c3)OCO4)NC(c3ccc(Br)cc3)N2)c1O (configuration not stated)	0	-	0	-	-	-
O=C(OCC(=O)N1CCN(C(=O)c2ccco2)CC1)c1cc(-c2ccc(Cl)c(Cl)c2Cl)nc2ccccc12	0	0	0	0	0	10µM
O=S(=O)(Nc1c(S(=O)(=O)c2ccccc2)c2nc3ccccc3nc2n1C1CCCCC1)c1ccccc1	0	0	0	0	-71.6	0
COc1cc(NC(=O)C(=O)NCCN(C)C)c(OC)cc1Cl	0	0	?	0	-69.4	0
Cn1c2ccccc2c2cc(/C=N/NC(=O)c3cc(O)ccc3O)ccc21	0	0	0	0	-112.4	-
CC(Nc1oc(-c2ccc(COc3ccccc3)o2)nc1C#N)c1ccccc1 (configuration not stated)	-	-	-	0	0	-
